Inconclusive results are not listed. A call without a number means that no potency is given here. Values without a mark were called inactive. Calls of active or inactive are those of the source. The call rests on the fitted dose curve.

Drawing on PubChem BioAssay (Tox21), this text covers Potency and activation for 48 molecules.

The experiment is described as follows: p53 small molecule agonists, cell-based qHTS assay with human liver microsomes (AID 1963577).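 Further: p53 response element beta-lactamase reporter cells with liver microsomes plus NADPH.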 Particulars: HCT-116 p53RE-bla with human liver microsomes, ratio, 16 h; series mostly up to 66 µM. The gist of the method: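 Fluorescence of the beta-lactamase reporter in p53RE-bla cells, detected with LiveBLAzer substrate (2 h, room temperature, dark), served as the read-out after 16 h compound exposure at 37 C with human liver microsomes and NADPH, each 0.5 mg/mL final.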
A general note: qHTS replaces the single test concentration by a dilution series.

As to `O=c1[nH]sc2cc(Cl)ccc12`, the Potency entry is “inactive”.
For `CC(C)Cn1cnc2c(N)nc3ccccc3c21`, the activation is 13.5% [at 13.5 µM].
In the case of `CC/C(=C\C(=N/O)C(N)=O)C(C)[N+](=O)[O-]` (stereo not drawn), the Potency result is “inactive”.
The same measure, in the same setting: the same measure for `C/C=C\C/C=C/CCCCCCCCOC(C)=O`: “inactive”; for `COS(=O)(=O)C(F)(F)F`: “inactive”.
For the molecule `CC(C)c1ccc2sc3ccccc3c(=O)c2c1`, the Potency result was “inactive”.
The same measure, in the same setting: the same measure for `O=C(OC1C[C@H]2CC[C@@H](C1)[N+]21CCCC1)C(O)(c1ccccc1)c1ccccc1` (stereo partly drawn): “inactive”.
Still for that read-out and setting: for `CCOCCOCCOC(C)=O` the value was “inactive”.
The same measure, in the same setting: the same measure for `COc1ccc(OC)c(N=Nc2c(O)ccc3ccccc23)c1`: “inactive”.
For `CC1CCc2cc(F)cc3c(=O)c(C(=O)O)cn1c23` (stereo not drawn), the Potency result is “inactive”.
The same measure, in the same setting: the same measure for `O=C(/C=C/c1ccc(O)c(O)c1)O[C@@H]1C[C@](O)(C(=O)O)C[C@@H](O)[C@H]1O`: “inactive”.
Same read-out and setting: the same measure for `CC(C)(C)c1cc(C=O)cc(C(C)(C)C)c1O`: “inactive”; for `O=[N+]([O-])c1ccc2[nH]ncc2c1`: “inactive”; for `CC(C)=CCC/C(C)=C/CC/C(C)=C/CCC(=O)OC/C=C(\C)CCC=C(C)C`: “inactive”.
Take `CCN[C@@H]1C[C@H](N)[C@@H](OC2OC(CN)=CCC2N)[C@H](O)[C@H]1O[C@H]1OC[C@](C)(O)[C@H](NC)[C@H]1O` (stereo partly drawn): the activation is 2.31% [at 0.249 µM].
Regarding `CC[N+](CC)(CCNC(=O)C(=O)NCC[N+](CC)(CC)Cc1ccccc1Cl)Cc1ccccc1Cl`, the Potency entry was “inactive”.
Same read-out and setting: for `CC(c1cc(C(C)(C)C)cc(C(C)(C)C)c1O)c1cc(C(C)(C)C)cc(C(C)(C)C)c1O` the value was “inactive”; for `CC1(C)S[C@@H]2[C@H](NC(=O)Cc3ccccc3)C(=O)N2[C@H]1C(=O)O` (tested in a mixture with another compound), “inactive”; for `CC(C)COC(=O)COc1cc(Cl)c(Cl)cc1Cl`, “inactive”.
As to `O=C1CCCC(=O)C1`, the Potency result was “inactive”.
Same read-out and setting: for `O=C(O)c1cc(Cl)cc(Cl)c1` the value was “inactive”; for `CC(C)Cc1ccc(C(C)C(=O)OCc2ccccn2)cc1` (stereo not drawn), “inactive”; for `O=C(OOC(=O)c1ccccc1)c1ccccc1`, “inactive”.
Same read-out and setting: for `CC(=O)[C@H]1CC[C@H]2[C@@H]3C=CC4=CC(=O)CC[C@@]4(C)[C@@H]3CC[C@]12C` the value was “inactive”.
The same measure, in the same setting: the same measure for `CCC(Cc1ccccc1)(C(=O)c1ccc(N2CCOCC2)cc1)N(C)C` (stereo not drawn): “inactive”.
As for `CC(=O)OC1CCCCC1C(C)(C)C` (stereo not drawn), the Potency entry is “inactive”.
Same read-out and setting: the same measure for `O=C(CO)[C@@H](O)[C@H](O)[C@H](O)CO`: “inactive”; for `C=C(C)CCO`: “inactive”.
Consider `CCCCCCC(=O)OCC`, for which the Potency entry was “inactive”.
On the same count and under the same terms, for `C=CCCCC` the value was “inactive”.
Same read-out and setting: the same measure for `Clc1cccnc1`: “inactive”; for `CC1CCCCC1`: “inactive”.
Same read-out and setting: for `C=C(C)C(=O)OCC(C)(C)COC(=O)C(=C)C` the value was “inactive”.
For `COc1ccccc1OCC(O)COC(N)=O` (stereo not drawn), the Potency result was “inactive”.
Still for that read-out and setting: the same measure for `COc1ccc(C(=O)N2CCN(CC(=O)N3CCOCC3)CC2)cc1`: “inactive”; for `CC(C)=CC(=O)O`: “inactive”.
On the same count and under the same terms, the same measure for `OCC(O)c1ccccc1` (stereo not drawn): “inactive”.
Same read-out and setting: the same measure for `COc1ccc(NS(=O)(=O)c2ccc(N)cc2)nn1`: “inactive”; for `CC(C)(O)c1ccccc1CC[C@@H](SCC1(CC(=O)O)CC1)c1cccc(/C=C/c2ccc3ccc(Cl)cc3n2)c1`: “inactive”; for `c1ccc2c(CC3=NCCN3)cccc2c1`: “inactive”.
As for `N#Cc1ccc(C/C(=N/NC(=O)Nc2ccc(OC(F)(F)F)cc2)c2cccc(C(F)(F)F)c2)cc1`, the Potency result was “inactive”.
On the same count and under the same terms, for `Nc1cccc(S(=O)(=O)c2cccc(N)c2)c1` the value was “inactive”.
Same read-out and setting: for `O=c1[nH]cnc2ccccc12` the value was “inactive”.
On the same count and under the same terms, the same measure for `O=C(CCCCCCCCc1cccnc1)N1CCC(C=C(c2ccccc2)c2ccccc2)CC1`: “inactive”.
For `CCOCC(O)COc1ccc(NC(=O)CC[S+](C)C)cc1` (stereo not drawn), the Potency result is “inactive”.
The same measure, in the same setting: for `C1CCN(CN2CCCCC2)CC1` the value was “inactive”.
In the case of `CC(=O)OCC(=O)[C@@]1(O)CCC2C3CCC4=CC(=O)CC[C@]4(C)C3[C@@H](O)C[C@@]21C` (stereo partly drawn), the Potency result was “inactive”.
The same measure, in the same setting: for `CC1=CC[C@H](C(C)C)C=C1` the value was “inactive”.
